The text below walks through data of PubChem BioAssay (NCATS).

Results filed as inconclusive are left out. The source made the active and inactive calls. Calls come from the whole dose curve.

The nature of assay [1]: Cytotoxicity counterscreen for inhibitors of SARS-CoV-2 cell entry (AID 1645845). For activity change, negative = cytotoxicity: % is set by controls: 0 for no effect and ±100 for the full control effect. Note: nearly all actives have a fitted effect of over 50% in size. The following applies: outcome: dose series up to 57.1 µM unless noted. Put shortly:
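ATP-content luminescence (ATPLite 1step, 15 min RT) read after 48 h compound exposure of Expi293F cells stably expressing human ACE2; normalized to cells-only wells and media-only wells.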

The nature of assay [2]: Primary qHTS to identify inhibitors of SARS-CoV-2 cell entry (AID 1645846). Note: nearly all actives have a fitted effect of over 45% in size. Conditions: SARS-CoV-2 pseudovirus cell entry assay, luminescence; activity change, negative = inhibition: at 57.1 µM (top of the series) unless noted. The gist of the method: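 Luminescence readout (Bright-Glo luciferase) 48 h after pseudoparticle addition. HEK293-ACE2 cells, 1500/well; compound pre-incubation 1 h; Normalized to spike PP and bald PP.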
Potency is the fitted concentration of half-maximal effect.

Consider `COc1cc2c3c(n(CCCNCCO)c(=O)c2cc1OC)-c1cc2c(cc1C3=O)OCO2`, for which, in assay [1], the Potency was 7.94 µM (active). Further, the activity change, negative = inhibition in assay [2] was -96.5%.

Take `O=C(NCC(=O)N1CC[C@H](NC2CCC(O)(c3ccc(-c4ncccn4)cn3)CC2)C1)c1cccc(C(F)(F)F)c1` (stereo not given in full): the Potency entry in assay [1] was “inactive”. The activity change, negative = inhibition in assay [2] is -29.7%.

As to `CN(C(=O)CNC(=O)/C=C/c1cccc(Cl)c1)C1CCS(=O)(=O)CC1`, the Potency result in assay [1] was “inactive”. For the same compound, in assay [2], the activity change, negative = inhibition is -2.44%.

Regarding `OCCn1cc(-c2ccc3c(c2)CC/C3=N\O)c(-c2ccncc2)n1`, the Potency entry in assay [1] and in assay [2] was “inactive” in each case.

With `Nc1ncnc2c1c(COc1cccc(Cl)c1)nn2C1CCOCC1`, the Potency entry in assay [1] and in assay [2] was “inactive” each time.

For `Cc1ccc(NS(=O)(=O)c2ccc3c(c2)C2C=CCC2C(c2ccc(C(=O)O)cc2)N3)cc1C` (stereo not given), in assay [1], the Potency entry is “inactive”. For the same compound, the activity change, negative = inhibition in assay [2] is -18.7%.

With `O=C(O)CC1CCC(c2ccc(-c3ccc(Nc4ccc(C(F)(F)F)nc4)cn3)cc2)CC1` (stereo not given), the Potency result in assay [1] was “inactive”. For the same compound, in assay [2], the activity change, negative = inhibition is -24.6%.

Take `CN1CCN(C(=O)c2ccc(-c3ccc4c(C=O)c(O)ccc4c3)s2)CC1`: the Potency entry in assay [1] and in assay [2] was “inactive” throughout.

Turning to `CC#Cc1cncc(-c2ccc3c(c2)[C@@]2(N=C(C)C(N)=N2)C2(CCC(OC)CC2)C3)c1` (stereo not given in full), the Potency entry in assay [1] and in assay [2] was “inactive” each time.

Consider `Cc1c(-c2c(-c3ccc(F)o3)sc3ncnc(O[C@@H](Cc4ccccc4OCc4ccnn4CC(F)(F)F)C(=O)O)c23)ccc(OCCN2CCN(C)CC2)c1Cl`, for which the Potency result in assay [1] was “inactive”. The activity change, negative = inhibition in assay [2] is -7.93%.

Turning to `CC1Cc2ccccc2N1C(=O)Cc1nc(N2CCOCC2)cc(=O)[nH]1` (stereo not given), the Potency entry in assay [1] is “inactive”. The activity change, negative = inhibition in assay [2] was -26.2%.

Consider `CCCCCCCCCCCCC[N+](C)(C)Cc1ccccc1`, for which the Potency in assay [1] and in assay [2] was 20 µM (active) throughout.

As to `Nc1nc(OC(c2ccc(-c3cccc(F)c3)cc2)C(F)(F)F)cc(-c2ccc(C[C@@H](N)C(=O)O)cc2)n1` (stereo not given in full), the Potency entry in assay [1] and in assay [2] was “inactive” each time.

On to `CCS(=O)(=O)N1CCC(C(C)n2c(C)c(C(=O)NCc3c(OC)cc(C)[nH]c3=O)c3ccccc32)CC1` (stereo not given), for which the Potency result in assay [1] is “inactive”. Also, the activity change, negative = inhibition in assay [2] is -8.61%.

In the case of `O=C(NCCCNc1nc(Nc2cccc(CN3CCOCC3)c2)ncc1C1CC1)C1CCC1`, the Potency entry in assay [1] and in assay [2] was “inactive” throughout.

Take `C[C@H](NC(=O)CCC(F)(F)F)C(=O)N[C@@H]1C(=O)N(CCO)c2ncccc2-c2ccccc21`: the Potency result in assay [1] was “inactive”. The activity change, negative = inhibition in assay [2] is -2.66%.

Turning to `C[C@@H](Oc1cc(C(=O)Nc2ccc(C(=O)N3CCN(C)CC3)cc2)nnc1N)c1c(Cl)ccc(F)c1Cl`, the Potency is 28.2 µM (active) in assay [1] and 12.6 µM (active) in assay [2].

On to `COc1cc2c(cc1OC)CN(CCc1ccc(-n3nnc(-c4cc(OC)c(OC)cc4NC(=O)c4cc(=O)c5ccccc5o4)n3)cc1)CC2`, for which the activity change, negative = cytotoxicity in assay [1] was 2.79% [at 0.702 µM] (inactive). Besides, the activity change, negative = inhibition in assay [2] stood at 3.34% [at 0.702 µM].

Regarding `C[C@H]1Oc2cc(cnc2N)-c2c(nn(C)c2C#N)CN(C)C(=O)c2ccc(F)cc21`, in assay [1], the Potency entry was “inactive”. Moreover, the activity change, negative = inhibition in assay [2] is -7.26%.

Regarding `Nc1nc2cc(-c3ccc4ncc(C(=O)N5CCOCC5)n4c3)ccc2o1`, the Potency entry in assay [1] and in assay [2] was “inactive” each time.

As to `Cc1c(NC(=O)c2cc3c(s2)CCCC3)cccc1-c1cn(C)c(=O)c(Nc2ccc(C3C(=O)N(C)CCN3C)cc2)n1` (stereo not given), the Potency result in assay [1] and in assay [2] was “inactive” each time.

For the compound `COc1cc(-c2cn(C)c(=O)c3cnccc23)cc(OC)c1CN(C)C`, the Potency result in assay [1] and in assay [2] was “inactive” throughout.

`COc1ncc(-c2ccc3c(Nc4cc(Oc5cc(F)cc(F)c5)cc(C(=O)O)c4)c(S(=O)(=O)NC4CC4)cnc3c2)c(OC)n1`: the Potency result in assay [1] was “inactive”. The activity change, negative = inhibition in assay [2] was -25%.

With `Cc1cc(C)cc(NC(=O)Cc2ccc(OC(C)(C)C(=O)O)cc2)c1`, the Potency result in assay [1] and in assay [2] was “inactive” each time.

Consider `Nc1nc(F)nc2c1ncn2C1OC(COP(=O)(O)O)C(O)C1O` (stereo not given), for which, in assay [1], the Potency result was “inactive”. Also, the activity change, negative = inhibition in assay [2] was -9.43%.

As to `O=C(c1ccc(NS(=O)(=O)c2cccc3cccnc23)cc1)N1CCN(CC2CC2)CC1`, the Potency result in assay [1] was “inactive”. The activity change, negative = inhibition in assay [2] is -15.9%.

As for `CCc1c(C(=O)NNC(=O)[C@@H](O)c2cc(F)cc(F)c2)ccc(O)c1C`, the Potency result in assay [1] was “inactive”. For the same compound, the activity change, negative = inhibition in assay [2] is -19.8%.

Take `CC1(N)CCN(c2cccnc2NC(=O)c2nc(-c3ncccc3C(F)(F)F)cnc2N)CC1`: in assay [1], the Potency entry is “inactive”. The Potency in assay [2] is 14.1 µM (active).

Consider `CC1c2cccc(O)c2C(O)=C2C(=O)C3(O)C(O)=C(C(N)=O)C(=O)C(N(C)C)C3C(O)C21` (stereo not given), for which, in assay [1], the Potency entry is “inactive”. Also, the activity change, negative = inhibition in assay [2] is -15.9%.

As for `C[C@@H](O)[C@@H]1NC(=O)[C@H](CCCCN)NC(=O)[C@@H](Cc2c[nH]c3ccccc23)NC(=O)[C@H](Cc2ccccc2)NC(=O)[C@@H](NC(=O)[C@H](N)Cc2ccccc2)CSSC[C@@H](C(=O)N[C@H](CO)[C@@H](C)O)NC1=O`, in assay [1], the Potency result is “inactive”. Further, the activity change, negative = inhibition in assay [2] was -12.9% [at 27.1 µM].
